Calls of active or inactive are those of the source.
What was measured:
[1] = tested on: Plasmodium falciparum Sir2 (PF13_0152, Sir2A); test: pfSir2 binders on small-molecule microarrays, primary screen, biochemical, small-molecule microarray, 635 nm fluorescence (AID 1098); details: small-molecule microarray binding, fluorescence 635 nm; higher = more signal;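 further: score merges spot fluorescence intensity with its signal-to-noise ratio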
[2] = small-molecule microarray binders of probe aDKK1, primary screen, biochemical, biotinylated probe, 635/667 nm fluorescence (AID 1099); details: higher = more signal;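 further: score merges 667nm spot fluorescence with signal to noise across triplicate slides; reference of the scale not given here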
[3] = small-molecule microarray binders of probe aCHRDL2, primary screen, biochemical, biotinylated probe, 635/667 nm fluorescence (AID 1100); details: higher = more signal
[4] = splicing luciferase reporter signal modulators, primary screen, spliceosome inhibition project, cell-based, HEK293, splice +/- reporter (AID 1101); details: luminescence, 24 h, higher = more signal, called active from +8 up or from −8 down;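 further: HEK293 cells carrying a splicing-competent luciferase reporter gene; test concentration not given here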
[5] = target: Fibroblast growth factor 10 (Homo sapiens) (UniProt O15520); test: FGF10 binders on small-molecule microarrays, primary screen, biochemical, small-molecule microarray, 635 nm fluorescence (AID 1102); details: FGF10 binding, fluorescence 635 nm, higher = more signal
Chain of Fibroblast growth factor 10 (Homo sapiens) (O15520 whole entry, looked up): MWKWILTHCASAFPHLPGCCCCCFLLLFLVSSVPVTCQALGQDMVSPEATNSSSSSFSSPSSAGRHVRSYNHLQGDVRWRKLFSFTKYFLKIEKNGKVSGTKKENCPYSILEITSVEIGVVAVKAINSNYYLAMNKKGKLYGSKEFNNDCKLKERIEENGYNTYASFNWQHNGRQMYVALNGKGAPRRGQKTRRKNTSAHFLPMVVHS

[6] = tested on: glycogen synthase kinase-3 (GSK3A per assay name; protocol says GSK3B); test: GSK3 binders on small-molecule microarrays, primary screen, biochemical, small-molecule microarray, 635 nm fluorescence, GSK3A (AID 1103); details: small-molecule microarray binding, fluorescence 635 nm; higher = more signal; further: the record names both GSK3A and GSK3B
[7] = target: Epidermal growth factor receptor (Homo sapiens) (UniProt P00533); test: EGFR binders on small-molecule microarrays, primary screen, biochemical, small-molecule microarray, 635 nm fluorescence (AID 1104); details: EGFR binding, higher = more signal;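 further: score merges 667 nm emission intensity with spot signal to noise over triplicate slides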
Chain of Epidermal growth factor receptor (Homo sapiens) (P00533 whole entry, looked up): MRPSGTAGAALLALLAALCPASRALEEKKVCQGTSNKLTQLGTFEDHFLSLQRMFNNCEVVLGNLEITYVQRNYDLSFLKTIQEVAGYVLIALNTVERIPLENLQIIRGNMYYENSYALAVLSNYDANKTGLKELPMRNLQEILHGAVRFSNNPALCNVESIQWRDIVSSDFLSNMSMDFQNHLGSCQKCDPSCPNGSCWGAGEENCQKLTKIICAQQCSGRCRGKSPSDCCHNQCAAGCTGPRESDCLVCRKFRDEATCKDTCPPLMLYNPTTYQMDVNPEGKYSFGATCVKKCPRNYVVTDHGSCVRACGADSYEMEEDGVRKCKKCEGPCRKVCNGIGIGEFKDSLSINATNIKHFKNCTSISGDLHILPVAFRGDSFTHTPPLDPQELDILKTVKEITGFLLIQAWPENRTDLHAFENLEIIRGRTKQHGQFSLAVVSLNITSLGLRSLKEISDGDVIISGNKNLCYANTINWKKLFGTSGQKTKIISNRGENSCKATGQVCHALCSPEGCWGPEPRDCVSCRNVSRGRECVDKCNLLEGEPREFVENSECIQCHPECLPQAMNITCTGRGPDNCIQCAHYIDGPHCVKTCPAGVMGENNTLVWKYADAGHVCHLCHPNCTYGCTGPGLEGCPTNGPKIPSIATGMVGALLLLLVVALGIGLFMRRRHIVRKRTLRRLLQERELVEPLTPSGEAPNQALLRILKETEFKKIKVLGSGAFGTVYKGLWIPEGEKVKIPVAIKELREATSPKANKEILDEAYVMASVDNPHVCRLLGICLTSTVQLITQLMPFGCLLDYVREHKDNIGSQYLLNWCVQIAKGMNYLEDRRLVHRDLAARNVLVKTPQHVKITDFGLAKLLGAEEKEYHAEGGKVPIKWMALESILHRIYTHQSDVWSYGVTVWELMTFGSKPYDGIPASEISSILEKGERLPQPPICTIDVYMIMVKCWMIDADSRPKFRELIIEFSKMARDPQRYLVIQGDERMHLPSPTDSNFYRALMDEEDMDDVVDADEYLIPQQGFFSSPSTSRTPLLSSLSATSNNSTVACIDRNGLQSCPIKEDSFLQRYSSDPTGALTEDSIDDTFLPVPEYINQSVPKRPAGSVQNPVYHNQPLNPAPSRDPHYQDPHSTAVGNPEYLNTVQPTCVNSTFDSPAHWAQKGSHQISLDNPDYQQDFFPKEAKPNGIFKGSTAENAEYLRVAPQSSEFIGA

[8] = target: Follistatin-related protein 3 (Homo sapiens) (UniProt O95633); test: FSTL3 binders on small-molecule microarrays, primary screen, biochemical, small-molecule microarray, 635 nm fluorescence (AID 1105); details: FSTL3 binding, higher = more signal;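 further: score merges emission near 667 nm and signal to noise per printed spot across three slides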
Chain of Follistatin-related protein 3 (Homo sapiens) (O95633 whole entry, looked up): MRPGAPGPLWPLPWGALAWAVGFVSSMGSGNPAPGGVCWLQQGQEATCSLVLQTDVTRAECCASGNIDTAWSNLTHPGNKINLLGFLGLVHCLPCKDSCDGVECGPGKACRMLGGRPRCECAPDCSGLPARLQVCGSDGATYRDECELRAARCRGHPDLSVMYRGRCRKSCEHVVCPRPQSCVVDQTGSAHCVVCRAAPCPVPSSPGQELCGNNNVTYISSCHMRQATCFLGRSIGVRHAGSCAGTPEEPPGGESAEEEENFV

[9] = target: Dickkopf-related protein 1 (Homo sapiens) (UniProt O94907); test: DKK1 binders on small-molecule microarrays, primary screen, biochemical, small-molecule microarray, 635 nm fluorescence scan (AID 1106); details: DKK1 binding, higher = more signal;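 further: score merges emission near 667 nm with signal to noise over three replicate slides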
Chain of Dickkopf-related protein 1 (Homo sapiens) (O94907 whole entry, looked up): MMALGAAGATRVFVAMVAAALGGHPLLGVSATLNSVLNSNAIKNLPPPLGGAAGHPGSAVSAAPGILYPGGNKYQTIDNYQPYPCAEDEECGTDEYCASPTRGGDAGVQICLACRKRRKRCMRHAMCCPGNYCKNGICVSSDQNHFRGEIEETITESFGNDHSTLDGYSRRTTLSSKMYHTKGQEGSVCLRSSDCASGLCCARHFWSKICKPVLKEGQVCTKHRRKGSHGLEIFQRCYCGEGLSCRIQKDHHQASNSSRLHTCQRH

[10] = tested on: Inhibin beta A chain (activin A); test: INHBA (activin A) binders on microarrays, primary screen, biochemical, small-molecule microarray, 635 nm fluorescence scan (AID 1107); details: small-molecule microarray binding, higher = more signal;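 further: mouse activin A protein probed at 4.33 µg/mL on printed slides; score merges bound-protein fluorescence near 667 nm with spot signal-to-noise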

SMILES	composite z-score [1]	composite z-score [2]	composite z-score [3]	z-score [4]	composite z-score [5]	composite z-score [6]	composite z-score [7]	composite z-score [8]	composite z-score [9]	composite z-score [10]
O=C1[C@H]2C=C(Br)[C@H](C[C@@H]2OCCOCCO)[C@@]12CO2	0.146	-0.119	-0.115	0.651 (inactive)	0.527	0.144	0.475	0.118	0.18	1.02
Cc1ccc(N2C(=O)c3ccccc3[C@@H](C(=O)NC(C)C)[C@@H]2c2ccc(CO)cc2)nc1	1.87	0.167	0.61	0.245 (inactive)	0.121	-0.0399	-0.416	-0.64	-0.32	0.726
CC(=O)NCCCC[C@@H]1NC(=O)[C@@H]2C[C@H](C(=O)NCCCCCC[N+](C)(C)C)[C@H](c3cccc(OCCO)c3)N2C1=O	1.13	-0.145	-0.0962	-0.0513 (inactive)	1.23	1.27	0.341	1.25	1.45	0.811
O=C(NCCN1CCOCC1)[C@@H]1c2ccccc2C(=O)N(Cc2cc(F)cc(C(F)(F)F)c2)[C@H]1c1ccc(CO)cc1	1.07	-0.469	0.776	0.284 (inactive)	0.07	-0.202	-0.651	-0.217	-1.14	-0.333
O=C1C2C=CC(C(O)c3ccc(B(O)O)cc3)N(Nc3ccc([N+](=O)[O-])cc3)C2C(=O)N1c1ccccc1 (stereo not given)	0.76	0.627	0.642	0.98 (inactive)	1.11	1.19	0.415	0.998	-0.0757	0.0102
COC(=O)[C@@]1(Cc2ccc(OC)cc2)[C@H]2c3cc(C(=O)N(C)C)n(CCSCCO)c3C[C@H]2CN1C(=O)c1ccccc1	0.403	1.14	1.16	-2.69 (inactive)	0.448	0.528	-0.263	0.413	-0.796	0.737
CCCC[C@H]1C[C@@H]1[C@@H]1N(P(=O)(c2ccccc2)c2ccccc2)[C@](CO)(c2ccccc2)CC12CC2	1.09	0.639	1.01	-4.35 (inactive)	0.104	-0.571	-0.395	-0.177	-1.47	0.846
CC1CC/C=C\[C@H]2OC34C=CCN(Cn5nnc6ccccc65)C(=O)[C@H]3N(CCCO)C(=O)[C@@H]4C2C(=O)O1 (stereo not given in full)	1.14	-0.12	0.763	-0.538 (inactive)	-1.04	-1.31	-0.991	-0.97	-1.6	0.767
CN(C)CCCC[C@@H]1NC(=O)[C@@H]2C[C@H](C(=O)NCCCCCCN)[C@H](c3ccc(O)cc3)N2C1=O	0.812	1.46	0.848	-0.0228 (inactive)	0.987	1	0.734	0.849	1.05	1.41
COc1ccc([Si](C)(C)[C@@H]2[C@@H](CCO)O[C@]3(C(=O)N(Cc4cccc(N5CCCCC5=O)c4)c4ccccc43)[C@H]2C)cc1	1.06	-0.0212	0.113	-2.96 (inactive)	1.04	0.971	0.319	1	0.404	0.764
C=CC[C@@]1(C(=O)NCCN2CCOCC2)N=C(c2ccc(OCCCO)cc2)O[C@@H]1c1ccccc1CN=[N+]=[N-]	1.02	1.06	1.3	-1.05 (inactive)	0.205	0.62	-0.357	0.221	0.137	1.46
C=CC[C@]1(C(=O)O)N=C(c2ccc(OCCCO)cc2)O[C@H]1c1ccccc1CN=[N+]=[N-]	1.74	0.177	0.559	-0.611 (inactive)	-0.222	-0.341	-0.0348	0.0521	-0.128	1.35
CCCNC(=O)[C@@]1(C)c2ccccc2C(=O)N(C(C)C)[C@H]1c1ccc(CO)cc1	1.2	0.695	1.09	0.208 (inactive)	-0.668	-0.743	-1.14	-0.737	-0.612	-0.105
C[C@]1(C(=O)NCC(F)(F)F)c2ccccc2C(=O)N(Cc2cc(F)cc(C(F)(F)F)c2)[C@H]1c1ccc(CO)cc1	1.54	1.64	0.572	-0.633 (inactive)	0.257	-0.12	0.0376	-0.66	-0.609	-0.461
CN1C(=O)C2C=CC(C(O)C3=C[C@H]4C[C@@H](C3)C4(C)C)N(Nc3ccc([N+](=O)[O-])cc3[N+](=O)[O-])C2C1=O (stereo not given in full)	1.22	1.34	1.07	0.674 (inactive)	0.721	1.28	0.21	0.988	-0.446	0.844
COC(=O)[C@@]1(Cc2ccc(OC)cc2)[C@H]2c3cc(C(=O)N4CCCC4)n(CCc4ccccn4)c3C[C@H]2CN1C(=O)c1ccccc1	1.18	0.904	0.95	-1.36 (inactive)	0.289	-0.282	-0.664	-0.396	-0.949	0.845
COc1cc(CO)cc(I)c1O[C@H]1C=C(C(=O)NCCO)C[C@@H](N(CCc2cccc(F)c2)C(=O)CCC2CCCC2)[C@@H]1O	1.1	0.0556	0.252	-1.37 (inactive)	1.54	1.01	-0.261	0.716	0.897	0.733
